{"source": "ChEMBL document CHEMBL3988442", "about": "“University of Dundee, Small-Polar-MMV Screening Library” (2021)", "key": {"[1]": {"target": "T1, Methionyl-tRNA synthetase, putative (Leishmania donovani (strain BPK282A1)) (UniProt E9BF75)", "T1 sequence (whole entry)": "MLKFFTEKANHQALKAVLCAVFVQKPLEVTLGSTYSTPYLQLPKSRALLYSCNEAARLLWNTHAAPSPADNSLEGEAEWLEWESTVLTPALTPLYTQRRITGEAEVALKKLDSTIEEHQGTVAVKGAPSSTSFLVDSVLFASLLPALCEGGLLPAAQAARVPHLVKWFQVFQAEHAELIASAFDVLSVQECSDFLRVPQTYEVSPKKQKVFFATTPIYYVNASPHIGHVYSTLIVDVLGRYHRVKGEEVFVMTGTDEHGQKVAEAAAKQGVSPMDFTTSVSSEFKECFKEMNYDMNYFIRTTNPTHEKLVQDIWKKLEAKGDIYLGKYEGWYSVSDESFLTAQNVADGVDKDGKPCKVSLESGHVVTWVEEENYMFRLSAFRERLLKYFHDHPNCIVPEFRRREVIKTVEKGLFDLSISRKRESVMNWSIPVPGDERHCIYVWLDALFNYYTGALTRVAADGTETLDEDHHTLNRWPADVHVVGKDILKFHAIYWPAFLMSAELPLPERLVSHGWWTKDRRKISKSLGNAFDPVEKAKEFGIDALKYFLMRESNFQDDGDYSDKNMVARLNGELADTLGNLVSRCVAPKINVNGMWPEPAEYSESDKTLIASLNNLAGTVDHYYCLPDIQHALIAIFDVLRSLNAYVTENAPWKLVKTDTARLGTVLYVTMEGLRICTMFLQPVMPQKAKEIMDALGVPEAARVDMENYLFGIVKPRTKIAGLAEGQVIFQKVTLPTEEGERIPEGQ", "test": "Leishmania donovani Methionine tRNA synthetase (LdMetRS):v7. Dose response assay", "assay_type": "functional", "set-up": "conc 80 nM, time 150 minutes"}, "[2]": {"target": "Protein translocase subunit SecA (Escherichia coli (strain K12)) (UniProt P10408)", "sequence (P10408 whole entry)": "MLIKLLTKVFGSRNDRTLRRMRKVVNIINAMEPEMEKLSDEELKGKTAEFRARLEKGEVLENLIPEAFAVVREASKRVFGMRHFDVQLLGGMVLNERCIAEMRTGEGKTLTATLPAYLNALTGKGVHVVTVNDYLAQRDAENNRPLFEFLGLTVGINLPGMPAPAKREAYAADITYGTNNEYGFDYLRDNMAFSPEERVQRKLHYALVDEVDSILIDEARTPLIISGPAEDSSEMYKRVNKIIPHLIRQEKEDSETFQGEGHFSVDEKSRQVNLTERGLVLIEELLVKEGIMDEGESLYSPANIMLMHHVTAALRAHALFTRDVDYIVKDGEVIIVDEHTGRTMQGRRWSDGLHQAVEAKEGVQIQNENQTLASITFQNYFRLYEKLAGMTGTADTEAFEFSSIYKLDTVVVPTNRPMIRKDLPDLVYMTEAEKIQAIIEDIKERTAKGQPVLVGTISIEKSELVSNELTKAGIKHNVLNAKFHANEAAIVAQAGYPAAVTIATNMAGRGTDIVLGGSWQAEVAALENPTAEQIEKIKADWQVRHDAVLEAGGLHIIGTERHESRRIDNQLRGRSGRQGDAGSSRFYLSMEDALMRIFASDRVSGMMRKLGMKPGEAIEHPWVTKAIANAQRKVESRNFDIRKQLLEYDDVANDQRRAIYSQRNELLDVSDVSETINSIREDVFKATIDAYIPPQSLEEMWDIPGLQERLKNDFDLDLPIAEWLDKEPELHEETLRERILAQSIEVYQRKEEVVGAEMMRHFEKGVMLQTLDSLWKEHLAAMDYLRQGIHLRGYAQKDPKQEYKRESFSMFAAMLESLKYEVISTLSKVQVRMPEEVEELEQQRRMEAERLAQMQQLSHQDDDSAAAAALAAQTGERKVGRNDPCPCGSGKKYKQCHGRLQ", "test": "Assay to Identify E. coli SecA ATPase Inhibitors", "assay_type": "functional", "set-up": "scale not given: direction of the effect not stated beside the values", "details": "30 µM"}, "[3]": {"target": "T2, Ubiquitin-activating enzyme e1, putative (Leishmania donovani (strain BPK282A1)) (UniProt E9BSI1)", "T2 sequence (whole entry)": "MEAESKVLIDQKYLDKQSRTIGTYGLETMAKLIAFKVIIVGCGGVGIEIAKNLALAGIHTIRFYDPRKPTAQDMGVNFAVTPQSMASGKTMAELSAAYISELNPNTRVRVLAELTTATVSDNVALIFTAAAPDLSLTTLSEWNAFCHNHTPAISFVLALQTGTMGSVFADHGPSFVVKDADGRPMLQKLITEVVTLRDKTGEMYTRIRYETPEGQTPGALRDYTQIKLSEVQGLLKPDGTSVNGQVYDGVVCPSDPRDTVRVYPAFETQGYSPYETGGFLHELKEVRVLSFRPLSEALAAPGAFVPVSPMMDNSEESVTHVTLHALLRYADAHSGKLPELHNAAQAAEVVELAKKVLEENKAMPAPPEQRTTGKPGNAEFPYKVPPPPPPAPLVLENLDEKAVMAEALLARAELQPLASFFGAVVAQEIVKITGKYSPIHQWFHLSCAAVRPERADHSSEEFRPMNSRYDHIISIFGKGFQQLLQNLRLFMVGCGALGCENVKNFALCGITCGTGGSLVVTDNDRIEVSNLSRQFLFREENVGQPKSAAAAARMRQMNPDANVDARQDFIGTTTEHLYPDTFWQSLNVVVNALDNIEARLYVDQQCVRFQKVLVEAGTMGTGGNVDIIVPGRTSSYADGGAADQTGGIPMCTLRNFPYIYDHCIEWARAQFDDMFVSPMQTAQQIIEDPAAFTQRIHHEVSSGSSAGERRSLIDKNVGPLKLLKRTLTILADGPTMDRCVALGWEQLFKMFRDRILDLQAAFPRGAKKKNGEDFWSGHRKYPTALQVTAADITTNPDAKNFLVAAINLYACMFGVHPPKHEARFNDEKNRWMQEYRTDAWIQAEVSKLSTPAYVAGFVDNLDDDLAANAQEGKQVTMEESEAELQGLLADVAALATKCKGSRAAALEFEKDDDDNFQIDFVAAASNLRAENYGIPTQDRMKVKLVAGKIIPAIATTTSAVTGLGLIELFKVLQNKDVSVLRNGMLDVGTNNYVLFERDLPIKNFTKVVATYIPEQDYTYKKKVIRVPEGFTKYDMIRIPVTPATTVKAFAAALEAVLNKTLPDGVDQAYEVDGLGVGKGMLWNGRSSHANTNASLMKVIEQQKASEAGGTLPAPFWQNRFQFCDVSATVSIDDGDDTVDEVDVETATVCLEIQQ", "test": "Leishmania donovani Ubiquitin Activating Enzyme (LdE1)", "assay_type": "functional", "set-up": "scale not given: direction of the effect not stated beside the values", "details": "30 µM"}, "[4]": {"target": "AMP-activated protein kinase, AMPK (Homo sapiens) (UniProt P54646+O43741+P54619+Q9UGJ0+Q9Y478+Q13131+Q9UGI9)", "test": "AMP-dependent Kinase enzyme assay. An in vitro enzyme assay that detects ADP turnover that is directly proportional to AMPK activity. This uses naive AMPK that is activated during the assay with MK-8722", "assay_type": "functional", "set-up": "scale not given: direction of the effect not stated beside the values", "details": "30 µM"}, "[5]": {"target": "Sialic acid-binding Ig-like lectin 9 (Homo sapiens) (UniProt Q9Y336)", "sequence (Q9Y336 whole entry)": "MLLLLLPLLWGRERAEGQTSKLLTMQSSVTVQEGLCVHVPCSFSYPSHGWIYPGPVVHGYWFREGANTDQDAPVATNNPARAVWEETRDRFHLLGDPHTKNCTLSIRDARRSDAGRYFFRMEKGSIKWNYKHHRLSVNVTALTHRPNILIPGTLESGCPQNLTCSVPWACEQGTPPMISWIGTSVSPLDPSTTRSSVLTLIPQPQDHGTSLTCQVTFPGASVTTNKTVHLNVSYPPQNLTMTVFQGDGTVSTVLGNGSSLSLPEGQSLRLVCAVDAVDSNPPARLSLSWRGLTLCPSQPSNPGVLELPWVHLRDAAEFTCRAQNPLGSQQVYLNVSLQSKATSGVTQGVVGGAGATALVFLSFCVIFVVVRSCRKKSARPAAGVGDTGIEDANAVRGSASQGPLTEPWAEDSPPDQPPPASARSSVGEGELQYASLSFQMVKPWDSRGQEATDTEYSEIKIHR", "test": "Hs-Siglec9 ALPHAscreen SOP 20170721", "set-up": "scale not given: direction of the effect not stated beside the values", "details": "10 µM"}, "Trypanosoma cruzi": {"test_system": "Trypanosoma cruzi", "test": "Trypanosoma cruzi phosphomannomutase and mannose-1-phosphate guanylyltransferase assay", "assay_type": "functional", "set-up": "scale not given: direction of the effect not stated beside the values", "details": "10 µM"}, "[6]": {"target": "T3, Arginase-2, mitochondrial (Homo sapiens) (UniProt P78540)", "T3 sequence (whole entry)": "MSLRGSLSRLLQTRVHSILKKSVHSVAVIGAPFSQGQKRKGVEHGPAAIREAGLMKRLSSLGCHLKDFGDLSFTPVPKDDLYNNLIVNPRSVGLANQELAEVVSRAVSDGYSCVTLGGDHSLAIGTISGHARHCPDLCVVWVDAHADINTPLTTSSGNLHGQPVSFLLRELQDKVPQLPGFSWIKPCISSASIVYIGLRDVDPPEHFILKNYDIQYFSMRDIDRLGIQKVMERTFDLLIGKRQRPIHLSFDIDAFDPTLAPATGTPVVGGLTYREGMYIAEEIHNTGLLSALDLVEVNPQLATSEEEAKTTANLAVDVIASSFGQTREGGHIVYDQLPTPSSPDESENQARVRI", "test": "in vitro enzyme assay to detect the production of urea directly proportional to the activity of Arginase II", "assay_type": "functional", "set-up": "scale not given: in the data most compounds retested in dose-response had high values", "details": "33.3 µM"}, "[7]": {"target": "T4, Proteasome subunit beta (Trypanosoma cruzi) (UniProt O96673)", "T4 sequence (whole entry)": "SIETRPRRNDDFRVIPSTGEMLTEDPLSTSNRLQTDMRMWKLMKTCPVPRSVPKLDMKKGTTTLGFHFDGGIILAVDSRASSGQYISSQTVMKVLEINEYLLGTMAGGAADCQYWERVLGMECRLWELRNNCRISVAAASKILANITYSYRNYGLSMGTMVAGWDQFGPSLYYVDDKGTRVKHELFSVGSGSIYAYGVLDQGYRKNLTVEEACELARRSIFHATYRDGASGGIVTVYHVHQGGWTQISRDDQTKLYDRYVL", "test": "Trypanosoma cruzi proteasome chymotrypsin-like activity (TcProtChymo) assay.", "assay_type": "functional", "set-up": "scale not given: in the data most compounds retested in dose-response had high values", "details": "9.37 µM"}, "Homo sapiens": {"species_on_record": "Homo sapiens", "test": "To identify inhibition of the IFN signalling (Jak-Stat) pathway via expression of an eGFP reporter gene under the control of an IFN-stimulated response element (ISRE) containing MxA promoter.", "assay_type": "functional", "set-up": "scale not given: direction of the effect not stated beside the values", "details": "30 µM"}, "[8]": {"target": "T5, Tyrosyl-tRNA synthetase, putative (Trypanosoma cruzi (strain CL Brener)) (UniProt Q4DSP6)", "T5 sequence (whole entry)": "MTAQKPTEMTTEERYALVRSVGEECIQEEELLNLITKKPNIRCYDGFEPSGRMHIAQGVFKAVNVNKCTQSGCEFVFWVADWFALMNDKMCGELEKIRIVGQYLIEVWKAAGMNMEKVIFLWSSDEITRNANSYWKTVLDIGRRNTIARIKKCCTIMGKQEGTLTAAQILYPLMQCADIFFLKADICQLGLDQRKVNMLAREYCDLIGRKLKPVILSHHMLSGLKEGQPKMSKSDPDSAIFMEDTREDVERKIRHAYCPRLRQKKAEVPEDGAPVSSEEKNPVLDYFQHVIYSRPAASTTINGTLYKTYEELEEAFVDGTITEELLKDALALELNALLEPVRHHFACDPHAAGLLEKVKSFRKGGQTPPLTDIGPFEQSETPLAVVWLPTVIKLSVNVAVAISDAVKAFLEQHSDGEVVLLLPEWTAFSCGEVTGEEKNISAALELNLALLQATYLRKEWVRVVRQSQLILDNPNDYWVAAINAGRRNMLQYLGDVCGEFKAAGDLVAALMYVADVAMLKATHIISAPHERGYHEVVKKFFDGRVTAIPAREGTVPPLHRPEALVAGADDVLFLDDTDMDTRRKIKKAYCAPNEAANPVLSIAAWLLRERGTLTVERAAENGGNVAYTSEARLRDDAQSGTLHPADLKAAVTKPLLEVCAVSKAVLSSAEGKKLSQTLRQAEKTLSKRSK", "test": "Trypanosoma cruzi tyrosyl tRNA synthetase (TcYRS) _High Tyrosine SOP", "assay_type": "functional", "set-up": "scale not given: in the data most compounds retested in dose-response had high values", "details": "30 µM"}, "[9]": {"target": "T5, Tyrosyl-tRNA synthetase, putative (Trypanosoma cruzi (strain CL Brener))", "test": "Trypanosoma cruzi tyrosyl tRNA synthetase (TcYRS) SOP", "assay_type": "functional", "set-up": "scale not given: direction of the effect not stated beside the values", "details": "30 µM"}, "[10]": {"target": "Chromo domain-containing protein 1 (Saccharomyces cerevisiae (strain ATCC 204508 / S288c) (Baker's yeast)) (UniProt P32657)", "sequence (P32657 whole entry, the tested form may be a part)": "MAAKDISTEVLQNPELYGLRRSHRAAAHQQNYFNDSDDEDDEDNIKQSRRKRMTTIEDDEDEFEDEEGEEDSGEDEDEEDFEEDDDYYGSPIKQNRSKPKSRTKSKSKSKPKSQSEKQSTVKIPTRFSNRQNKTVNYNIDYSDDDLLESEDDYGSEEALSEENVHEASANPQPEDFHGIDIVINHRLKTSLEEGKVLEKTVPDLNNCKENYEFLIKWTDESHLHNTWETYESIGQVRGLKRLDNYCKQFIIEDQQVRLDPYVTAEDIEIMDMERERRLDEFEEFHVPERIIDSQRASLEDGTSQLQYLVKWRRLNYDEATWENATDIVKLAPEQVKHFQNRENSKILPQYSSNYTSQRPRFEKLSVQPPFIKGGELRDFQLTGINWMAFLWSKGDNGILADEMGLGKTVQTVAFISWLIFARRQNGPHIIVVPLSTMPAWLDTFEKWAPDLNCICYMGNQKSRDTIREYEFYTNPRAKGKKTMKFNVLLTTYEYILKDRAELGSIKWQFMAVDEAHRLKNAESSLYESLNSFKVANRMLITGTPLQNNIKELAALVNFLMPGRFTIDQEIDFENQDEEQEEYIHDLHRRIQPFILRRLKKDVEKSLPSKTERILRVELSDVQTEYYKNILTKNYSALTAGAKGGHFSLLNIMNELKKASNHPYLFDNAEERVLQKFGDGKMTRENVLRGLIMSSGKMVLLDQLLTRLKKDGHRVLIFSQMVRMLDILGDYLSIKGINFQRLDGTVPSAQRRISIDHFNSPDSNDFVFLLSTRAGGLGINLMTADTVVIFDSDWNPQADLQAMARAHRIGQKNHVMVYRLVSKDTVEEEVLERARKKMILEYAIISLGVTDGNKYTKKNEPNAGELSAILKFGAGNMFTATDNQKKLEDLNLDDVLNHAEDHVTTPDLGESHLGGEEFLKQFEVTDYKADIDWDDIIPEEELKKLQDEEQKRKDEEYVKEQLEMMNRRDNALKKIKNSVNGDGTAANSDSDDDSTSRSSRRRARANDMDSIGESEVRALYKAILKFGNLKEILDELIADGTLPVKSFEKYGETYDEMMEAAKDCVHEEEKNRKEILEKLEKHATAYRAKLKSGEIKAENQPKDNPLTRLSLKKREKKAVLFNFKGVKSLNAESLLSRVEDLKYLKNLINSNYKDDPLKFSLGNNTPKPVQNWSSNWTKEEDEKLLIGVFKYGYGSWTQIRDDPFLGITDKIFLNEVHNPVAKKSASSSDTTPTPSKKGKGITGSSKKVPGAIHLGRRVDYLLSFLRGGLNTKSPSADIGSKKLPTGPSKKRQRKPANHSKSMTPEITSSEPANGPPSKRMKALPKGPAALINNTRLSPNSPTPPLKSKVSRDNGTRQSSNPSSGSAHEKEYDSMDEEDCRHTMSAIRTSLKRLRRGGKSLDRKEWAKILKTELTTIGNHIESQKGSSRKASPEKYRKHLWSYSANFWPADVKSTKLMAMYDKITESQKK", "test": "ScCHD-1 Enzyme Inhibition Assay", "assay_type": "functional", "set-up": "scale not given: in the data most compounds retested in dose-response had high values", "details": "30 µM"}}, "note": "For some of these results: Results with a measured potency or affinity are listed apart."}
{"smiles": "Cn1cc(CN2CCC(F)(F)C3(CCN(c4cnccn4)C3)C2)cn1", "note": "(stereo not drawn)", "values": [{"measurement": "PXC50", "setting": "[1]; MAX_EFFECT 6.650831354", "value": "< 4"}, {"measurement": "PXC50", "setting": "[1]; MAX_EFFECT 15.31690141", "value": "< 4"}, {"measurement": "Percent Effect", "setting": "[2]", "value": -4.19, "unit": "%"}, {"measurement": "Percent Effect", "setting": "[3]", "value": 2.7, "unit": "%"}, {"measurement": "Percent Effect", "setting": "[4]", "value": 6.66, "unit": "%"}, {"measurement": "Percent Effect", "setting": "[5]", "value": -1.14, "unit": "%"}, {"measurement": "Percent Effect", "setting": "Trypanosoma cruzi", "value": 0, "unit": "%"}, {"measurement": "Percent Effect", "setting": "[6]", "value": 4.17, "unit": "%"}, {"measurement": "Percent Effect", "setting": "[7]", "value": -3.47, "unit": "%"}, {"measurement": "Percent Effect", "setting": "Homo sapiens", "value": 5.63, "unit": "%"}, {"measurement": "Percent Effect", "setting": "[8]", "value": 8.91, "unit": "%"}, {"measurement": "Percent Effect", "setting": "[9]", "value": 8.54, "unit": "%"}, {"measurement": "Percent Effect", "setting": "[10]", "value": -4.16, "unit": "%"}]}
